Measurements taken from the supplement of paper PMC11732987, “Enantioselective OTUD7B fragment discovery through chemoproteomics screening and high-throughput optimisation” (Communications Chemistry, 2025).

Experiments:
Assay in all cases: log2 ratio of Biotin-Ahx-Ub-VS probe labelling (fragment/DMSO); higher = less target engagement (more negative = stronger competition), active = hit call of the paper (q ≤ 0.05, log2 ratio ≤ -1)
Conditions in all cases: compound concentration: 200 uM; treatment time: 3 h
USP19 = target: T1, USP19 (UniProt O94966)
T1 sequence (whole entry): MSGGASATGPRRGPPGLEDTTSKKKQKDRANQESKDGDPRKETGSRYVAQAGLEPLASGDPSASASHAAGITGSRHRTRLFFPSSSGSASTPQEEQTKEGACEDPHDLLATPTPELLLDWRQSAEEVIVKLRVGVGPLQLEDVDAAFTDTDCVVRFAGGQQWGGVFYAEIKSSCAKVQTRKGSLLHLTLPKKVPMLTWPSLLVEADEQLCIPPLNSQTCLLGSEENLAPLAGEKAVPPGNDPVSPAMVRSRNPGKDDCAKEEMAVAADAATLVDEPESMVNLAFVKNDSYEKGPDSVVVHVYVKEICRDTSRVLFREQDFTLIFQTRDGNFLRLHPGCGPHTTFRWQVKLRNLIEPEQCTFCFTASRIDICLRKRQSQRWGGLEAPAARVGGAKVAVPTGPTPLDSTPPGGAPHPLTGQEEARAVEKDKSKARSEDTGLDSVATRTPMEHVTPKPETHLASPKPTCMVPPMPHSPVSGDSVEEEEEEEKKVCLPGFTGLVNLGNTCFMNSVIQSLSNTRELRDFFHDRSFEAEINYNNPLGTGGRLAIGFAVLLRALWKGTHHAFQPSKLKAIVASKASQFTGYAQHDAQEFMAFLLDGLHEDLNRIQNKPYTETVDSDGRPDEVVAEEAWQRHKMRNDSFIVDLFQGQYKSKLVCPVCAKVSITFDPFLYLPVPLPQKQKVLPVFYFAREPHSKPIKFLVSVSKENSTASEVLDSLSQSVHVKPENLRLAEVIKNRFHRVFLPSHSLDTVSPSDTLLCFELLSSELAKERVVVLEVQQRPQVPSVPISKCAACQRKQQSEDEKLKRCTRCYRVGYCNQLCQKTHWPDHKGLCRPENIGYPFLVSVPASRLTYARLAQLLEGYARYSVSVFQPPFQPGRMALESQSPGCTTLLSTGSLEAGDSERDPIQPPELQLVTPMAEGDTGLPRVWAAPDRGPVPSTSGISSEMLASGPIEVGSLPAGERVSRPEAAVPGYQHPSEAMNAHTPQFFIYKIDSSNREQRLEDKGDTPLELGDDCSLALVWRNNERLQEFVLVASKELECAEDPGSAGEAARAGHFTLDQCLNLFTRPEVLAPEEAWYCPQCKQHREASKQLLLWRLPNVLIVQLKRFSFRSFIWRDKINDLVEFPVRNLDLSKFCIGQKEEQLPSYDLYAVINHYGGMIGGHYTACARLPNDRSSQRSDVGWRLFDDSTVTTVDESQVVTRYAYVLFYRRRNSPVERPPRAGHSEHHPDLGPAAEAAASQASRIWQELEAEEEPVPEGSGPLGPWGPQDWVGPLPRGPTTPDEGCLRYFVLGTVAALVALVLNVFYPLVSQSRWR
Outline: (§1)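 Fragment (200 µM) or vehicle was incubated for 3 h with triplicate HEK293T lysate samples of 495 µg, which were then treated with Biotin-Ahx-Ub-VS at 0.5 µM final for 1 h. Labelled DUBs were enriched on NeutrAvidin, digested with LysC and trypsin, and analysed by diaPASEF LC-MS/MS. Values are average log2 fragment/vehicle ratios from an unpaired t-test on global-median-normalised Spectronaut label-free quantities, using proteins with ≥2 unique peptides.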

USP22 = target: T2, USP22 (UniProt Q9UPT9)
T2 sequence (whole entry): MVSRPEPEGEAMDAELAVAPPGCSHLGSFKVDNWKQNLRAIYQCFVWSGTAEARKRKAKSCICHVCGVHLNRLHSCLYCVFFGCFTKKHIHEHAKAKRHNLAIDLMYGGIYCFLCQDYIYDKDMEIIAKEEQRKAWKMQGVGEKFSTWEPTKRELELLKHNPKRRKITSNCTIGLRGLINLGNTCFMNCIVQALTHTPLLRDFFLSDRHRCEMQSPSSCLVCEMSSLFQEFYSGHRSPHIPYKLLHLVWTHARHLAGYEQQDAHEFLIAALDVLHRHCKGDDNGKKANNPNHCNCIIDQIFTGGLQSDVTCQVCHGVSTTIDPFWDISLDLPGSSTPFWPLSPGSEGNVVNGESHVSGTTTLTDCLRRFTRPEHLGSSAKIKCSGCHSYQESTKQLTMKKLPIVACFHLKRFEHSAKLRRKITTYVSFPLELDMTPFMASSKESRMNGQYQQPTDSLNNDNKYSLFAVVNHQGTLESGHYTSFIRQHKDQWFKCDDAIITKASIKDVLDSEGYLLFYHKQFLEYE
Outline: as §1

USP24 = USP24 (UniProt Q9UPU5)
Outline: as §1

USP25 = target: T3, USP25 (UniProt Q9UHP3)
T3 sequence (whole entry): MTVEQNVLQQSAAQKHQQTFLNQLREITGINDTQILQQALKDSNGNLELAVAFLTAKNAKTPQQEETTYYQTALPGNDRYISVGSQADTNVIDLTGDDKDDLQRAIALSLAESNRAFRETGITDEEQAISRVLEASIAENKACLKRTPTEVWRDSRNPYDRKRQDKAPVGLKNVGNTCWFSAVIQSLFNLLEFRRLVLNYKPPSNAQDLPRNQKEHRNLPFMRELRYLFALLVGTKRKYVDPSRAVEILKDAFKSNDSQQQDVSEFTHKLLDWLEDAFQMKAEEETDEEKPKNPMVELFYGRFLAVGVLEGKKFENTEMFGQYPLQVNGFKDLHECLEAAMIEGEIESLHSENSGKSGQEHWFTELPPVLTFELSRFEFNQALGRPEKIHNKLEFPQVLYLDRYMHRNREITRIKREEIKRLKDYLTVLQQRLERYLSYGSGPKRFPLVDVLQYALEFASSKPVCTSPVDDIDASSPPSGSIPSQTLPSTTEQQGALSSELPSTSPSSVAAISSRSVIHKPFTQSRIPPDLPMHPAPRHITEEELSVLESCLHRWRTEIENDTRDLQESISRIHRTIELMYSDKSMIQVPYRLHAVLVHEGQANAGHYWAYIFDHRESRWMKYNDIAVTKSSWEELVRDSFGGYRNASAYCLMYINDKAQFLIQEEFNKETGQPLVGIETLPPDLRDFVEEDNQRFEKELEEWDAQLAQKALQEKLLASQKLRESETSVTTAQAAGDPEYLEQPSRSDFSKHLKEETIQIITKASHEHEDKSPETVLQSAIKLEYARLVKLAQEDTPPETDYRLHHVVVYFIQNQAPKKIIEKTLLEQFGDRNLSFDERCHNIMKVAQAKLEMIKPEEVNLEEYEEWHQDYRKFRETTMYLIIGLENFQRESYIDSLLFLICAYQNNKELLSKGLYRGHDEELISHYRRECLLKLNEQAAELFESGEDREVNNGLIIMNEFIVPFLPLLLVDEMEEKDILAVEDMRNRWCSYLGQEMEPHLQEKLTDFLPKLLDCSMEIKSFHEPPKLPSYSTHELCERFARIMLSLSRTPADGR
Outline: as §1

USP28 = target: T4, USP28 (UniProt Q96RU2)
T4 sequence (whole entry): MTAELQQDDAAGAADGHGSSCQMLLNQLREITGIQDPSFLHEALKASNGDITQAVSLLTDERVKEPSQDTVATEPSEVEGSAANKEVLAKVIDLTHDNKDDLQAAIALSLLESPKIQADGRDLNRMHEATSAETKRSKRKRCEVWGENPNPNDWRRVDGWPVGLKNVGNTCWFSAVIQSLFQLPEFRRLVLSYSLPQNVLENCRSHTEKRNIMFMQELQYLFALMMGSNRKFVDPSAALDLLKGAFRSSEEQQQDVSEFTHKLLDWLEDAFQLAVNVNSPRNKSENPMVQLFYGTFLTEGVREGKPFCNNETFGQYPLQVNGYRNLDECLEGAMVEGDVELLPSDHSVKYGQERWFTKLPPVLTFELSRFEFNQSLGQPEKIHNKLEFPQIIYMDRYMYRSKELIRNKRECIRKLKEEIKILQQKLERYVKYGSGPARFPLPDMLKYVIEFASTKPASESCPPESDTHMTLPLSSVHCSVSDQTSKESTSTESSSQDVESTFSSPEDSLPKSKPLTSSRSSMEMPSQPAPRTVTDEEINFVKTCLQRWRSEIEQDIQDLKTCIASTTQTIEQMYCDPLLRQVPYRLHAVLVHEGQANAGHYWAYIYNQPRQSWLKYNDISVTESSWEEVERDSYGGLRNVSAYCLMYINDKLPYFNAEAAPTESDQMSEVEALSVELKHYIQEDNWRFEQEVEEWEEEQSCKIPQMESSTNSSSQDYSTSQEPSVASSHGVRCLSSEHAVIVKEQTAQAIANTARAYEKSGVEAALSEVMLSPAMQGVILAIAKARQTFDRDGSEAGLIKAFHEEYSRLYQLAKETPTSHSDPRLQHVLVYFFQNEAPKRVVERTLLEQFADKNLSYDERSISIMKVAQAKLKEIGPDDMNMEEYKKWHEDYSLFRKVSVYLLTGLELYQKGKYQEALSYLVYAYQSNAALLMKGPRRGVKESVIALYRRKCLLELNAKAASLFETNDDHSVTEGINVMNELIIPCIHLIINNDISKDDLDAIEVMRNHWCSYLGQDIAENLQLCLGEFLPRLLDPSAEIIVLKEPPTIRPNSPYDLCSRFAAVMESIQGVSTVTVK
Outline: as §1

Measured: log2 ratio of Biotin-Ahx-Ub-VS probe labelling

USP24, sequence (Q9UPU5 whole entry): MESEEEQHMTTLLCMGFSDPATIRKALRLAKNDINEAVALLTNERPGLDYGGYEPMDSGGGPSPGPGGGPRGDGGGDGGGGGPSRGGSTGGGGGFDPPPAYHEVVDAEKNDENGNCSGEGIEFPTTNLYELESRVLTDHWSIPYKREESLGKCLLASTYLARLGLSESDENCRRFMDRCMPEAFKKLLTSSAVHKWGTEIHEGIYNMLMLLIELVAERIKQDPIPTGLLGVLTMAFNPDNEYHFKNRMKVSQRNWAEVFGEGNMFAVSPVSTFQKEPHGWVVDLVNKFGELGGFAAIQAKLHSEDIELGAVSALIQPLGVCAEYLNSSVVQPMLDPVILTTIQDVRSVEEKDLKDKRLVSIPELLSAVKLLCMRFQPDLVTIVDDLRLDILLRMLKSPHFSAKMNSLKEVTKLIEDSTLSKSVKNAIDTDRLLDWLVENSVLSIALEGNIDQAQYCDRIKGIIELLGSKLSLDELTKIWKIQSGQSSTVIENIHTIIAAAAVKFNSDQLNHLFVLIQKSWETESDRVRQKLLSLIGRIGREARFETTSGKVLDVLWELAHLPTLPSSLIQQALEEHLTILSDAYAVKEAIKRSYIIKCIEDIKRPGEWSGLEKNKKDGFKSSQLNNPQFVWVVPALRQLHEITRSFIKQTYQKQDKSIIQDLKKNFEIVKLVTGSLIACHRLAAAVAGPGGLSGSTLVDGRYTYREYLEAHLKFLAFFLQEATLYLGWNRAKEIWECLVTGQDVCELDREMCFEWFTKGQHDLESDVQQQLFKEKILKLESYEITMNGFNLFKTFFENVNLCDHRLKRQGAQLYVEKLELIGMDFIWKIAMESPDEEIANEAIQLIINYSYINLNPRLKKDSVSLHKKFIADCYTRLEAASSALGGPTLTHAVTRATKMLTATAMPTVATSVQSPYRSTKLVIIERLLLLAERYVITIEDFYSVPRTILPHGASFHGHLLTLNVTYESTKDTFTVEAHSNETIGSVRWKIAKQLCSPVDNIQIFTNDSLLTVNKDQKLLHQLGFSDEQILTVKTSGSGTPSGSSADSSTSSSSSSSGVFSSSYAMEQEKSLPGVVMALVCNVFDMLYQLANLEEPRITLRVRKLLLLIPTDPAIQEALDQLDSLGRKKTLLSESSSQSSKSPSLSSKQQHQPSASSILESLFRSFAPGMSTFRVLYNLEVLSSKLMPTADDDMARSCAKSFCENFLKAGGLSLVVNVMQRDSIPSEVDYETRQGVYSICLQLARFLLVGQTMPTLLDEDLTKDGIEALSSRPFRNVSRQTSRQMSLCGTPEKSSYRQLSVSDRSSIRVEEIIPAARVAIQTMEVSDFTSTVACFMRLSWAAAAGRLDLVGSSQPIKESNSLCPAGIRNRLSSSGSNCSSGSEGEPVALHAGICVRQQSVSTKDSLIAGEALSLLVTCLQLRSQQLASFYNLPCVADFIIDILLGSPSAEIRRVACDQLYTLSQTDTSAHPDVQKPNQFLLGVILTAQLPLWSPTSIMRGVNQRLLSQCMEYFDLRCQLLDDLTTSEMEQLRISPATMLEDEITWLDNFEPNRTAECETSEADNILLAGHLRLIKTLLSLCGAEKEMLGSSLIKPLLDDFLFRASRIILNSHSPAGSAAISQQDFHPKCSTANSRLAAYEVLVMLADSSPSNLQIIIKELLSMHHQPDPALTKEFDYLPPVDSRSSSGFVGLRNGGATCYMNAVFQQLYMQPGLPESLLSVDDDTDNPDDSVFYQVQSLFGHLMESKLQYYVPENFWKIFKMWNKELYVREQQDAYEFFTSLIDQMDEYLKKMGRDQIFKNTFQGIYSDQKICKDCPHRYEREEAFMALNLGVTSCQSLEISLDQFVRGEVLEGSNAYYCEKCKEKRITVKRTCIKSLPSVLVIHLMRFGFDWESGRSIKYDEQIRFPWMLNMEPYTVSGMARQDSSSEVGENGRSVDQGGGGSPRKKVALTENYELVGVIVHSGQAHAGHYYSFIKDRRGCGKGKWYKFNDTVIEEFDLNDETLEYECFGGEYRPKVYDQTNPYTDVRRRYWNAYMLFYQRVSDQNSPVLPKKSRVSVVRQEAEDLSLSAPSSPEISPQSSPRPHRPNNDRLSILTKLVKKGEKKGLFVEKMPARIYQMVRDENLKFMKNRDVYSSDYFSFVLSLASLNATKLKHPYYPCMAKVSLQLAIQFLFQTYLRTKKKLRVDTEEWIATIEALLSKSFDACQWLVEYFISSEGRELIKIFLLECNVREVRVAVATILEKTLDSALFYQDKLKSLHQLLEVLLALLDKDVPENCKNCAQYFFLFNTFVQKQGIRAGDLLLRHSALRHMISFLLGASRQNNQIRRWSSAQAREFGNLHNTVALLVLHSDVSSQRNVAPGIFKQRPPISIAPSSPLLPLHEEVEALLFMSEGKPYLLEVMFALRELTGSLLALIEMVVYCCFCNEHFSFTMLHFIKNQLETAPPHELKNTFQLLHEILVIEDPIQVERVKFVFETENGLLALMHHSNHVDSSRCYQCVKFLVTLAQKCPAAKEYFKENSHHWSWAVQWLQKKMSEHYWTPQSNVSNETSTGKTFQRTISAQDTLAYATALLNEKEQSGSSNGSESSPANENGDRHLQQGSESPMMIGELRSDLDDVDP

CC(NC(=O)CCl)c1cnn(C2CC2)c1 (stereo not given)
inactive: USP19 -0.305 | USP22 -0.22 | USP24 -0.409 | USP25 -0.784 | USP28 -0.621
